# Several values for one entry are separate records, joined by “and”; a condition that tells them apart may be missing. Equal entries are not always repeated. Results filed as inconclusive are left out. Unmarked numbers belong to inactive results. Activity calls are given as the source filed them. The call rests on the fitted dose curve; in most records, active means well fitted curve in the direction sought with a large enough effect; inconclusive means small, poorly fitted or top-dose-only effect, or another doubt; inactive means no such curve, though single readings can be large; an effect the other way counts as inactive or inconclusive.
# Key:
# [1] = molecular target: Cellular tumor antigen p53 (Homo sapiens) (UniProt P04637); experiment: Primary qHTS for small molecule compounds that upregulate eGFP-tagged delta133p53alpha (in N-terminal) cells. (AID 2060322); conditions: NCI-H358 eGFP-delta133p53alpha fluorescence, 24 h; activation: hits give high values; further: nearly all actives have a fitted effect of over 75% in size; further: potency means the concentration at half of the fitted maximal effect;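 on activation: cells pre-induced with doxycycline then dosed without doxycycline; series mostly up to about 56 µM; 0% = DMSO vehicle and 100% = reference activator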
# Cellular tumor antigen p53 (Homo sapiens), sequence (P04637 whole entry, looked up): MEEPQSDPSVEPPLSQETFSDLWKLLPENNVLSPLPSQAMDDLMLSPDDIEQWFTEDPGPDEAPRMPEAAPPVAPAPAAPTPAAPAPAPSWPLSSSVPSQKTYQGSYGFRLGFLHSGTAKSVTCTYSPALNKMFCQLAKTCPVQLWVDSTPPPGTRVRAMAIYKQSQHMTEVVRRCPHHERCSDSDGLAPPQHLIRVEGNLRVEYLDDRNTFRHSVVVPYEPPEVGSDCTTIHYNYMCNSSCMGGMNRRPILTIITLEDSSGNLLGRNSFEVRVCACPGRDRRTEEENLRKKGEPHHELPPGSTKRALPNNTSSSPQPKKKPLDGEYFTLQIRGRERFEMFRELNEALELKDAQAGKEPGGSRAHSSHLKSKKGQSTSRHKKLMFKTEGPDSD
# Outline: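 NCI-H358 cells pre-induced 24 h with 10 ng/ml doxycycline for eGFP-delta133p53alpha, plated dox-free and exposed 24 h at 37C to titrated compounds. Fixed, Hoechst-stained; gated GFP peak intensity by laser scanning cytometry, normalized to DMSO (0%) and 57.5 uM 5-azacytidine (100%).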
# [2] = molecular target: Aldehyde dehydrogenase, mitochondrial (Homo sapiens) (UniProt P05091); experiment: qHTS for Inhibitors of the Aldehyde Dehydrogenase Family (ALDH2) Primary screen (AID 2061308);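 further: plate controls were vehicle for no effect and reference inhibitor for full effect; nearly all actives have a fitted effect of over 55% in size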
# [3] = BET inhibitor-based combinations targeting novel dependencies in MECOM-rearranged (r) AML: MV-4-11 cell line (AID 2202233); further: potency means the concentration at half of the fitted maximal effect; nearly all actives have a fitted effect of over 45% in size
# Outline: (§1)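 Using pin-tool transfer, drugs were added in 11 doses to cells (500/well), incubated 48 hr, and assessed with CellTiter-Glo. Z-AUC is a mean-centring transformation applied separately to each screened line.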
# [4] = BET inhibitor-based combinations targeting novel dependencies in MECOM-rearranged (r) AML: AML-194 cell line (AID 2202237; further: nearly all actives have a fitted effect of over 40% in size; further: potency means the concentration at half of the fitted maximal effect)
# Outline: (§2)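 Viability of cells (500 per well) is scored by luminescent CellTiter-Glo at 48 hr post-dosing. Eleven-point titrations are normalized to DMSO and empty controls and reduced to AUC values.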
# [5] = BET inhibitor-based combinations targeting novel dependencies in MECOM-rearranged (r) AML: SET-2 cell line (AID 2202231); conditions: SET-2 AML cells viability, CellTiter-Glo luminescence, 48 h; viability: hits give low values, concentration not given here; further: nearly all actives have a fitted effect of over 35% in size; further: potency means the concentration at half of the fitted maximal effect;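 on viability: plate controls were DMSO treated cells for no effect and wells without cells for full effect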
# Outline: as §2
# [6] = BET inhibitor-based combinations targeting novel dependencies in MECOM-rearranged (r) AML: OCI-AML3 cell line (AID 2202232); conditions: Potency: OCI-AML3 viability; further: nearly all actives have a fitted effect of over 35% in size; further: potency means the concentration at half of the fitted maximal effect
# Outline: as §2
# [7] = BET inhibitor-based combinations targeting novel dependencies in MECOM-rearranged (r) AML: HNT-34 cell line (AID 2202234); further: nearly all actives have a fitted effect of over 35% in size; further: potency means the concentration at half of the fitted maximal effect
# Outline: as §1
# [8] = BET inhibitor-based combinations targeting novel dependencies in MECOM-rearranged (r) AML: UCSD-AML1 cell line (AID 2202235); further: nearly all actives have a fitted effect of over 40% in size; further: potency means the concentration at half of the fitted maximal effect
# Outline: as §1
# [9] = BET inhibitor-based combinations targeting novel dependencies in MECOM-rearranged (r) AML: AML-191 cell line (AID 2202236; further: nearly all actives have a fitted effect of over 35% in size; further: potency means the concentration at half of the fitted maximal effect)
# Outline: as §2
# [10] = molecular target: Retinaldehyde dehydrogenase 3 (Homo sapiens) (UniProt P47895); experiment: qHTS for Inhibitors of the Aldehyde Dehydrogenase Family (ALDH1A3) Validation screen (AID 2061312); further: nearly all actives have a fitted effect of over 45% in size; further: potency means the concentration at half of the fitted maximal effect
# [11] = molecular target: Retinaldehyde dehydrogenase 3 (Homo sapiens) (UniProt P47895); experiment: qHTS for Inhibitors of the Aldehyde Dehydrogenase Family (ALDH1A3) Confirmatory screens (AID 2061311); further: nearly all actives have a fitted effect of over 60% in size; further: potency means the concentration at half of the fitted maximal effect
# [12] = molecular target: Retinaldehyde dehydrogenase 3 (Homo sapiens) (UniProt P47895); experiment: qHTS for Inhibitors of the Aldehyde Dehydrogenase Family (ALDH1A3) Primary screen (AID 2061315); further: potency means the concentration at half of the fitted maximal effect
# [13] = molecular target: Aldehyde dehydrogenase 1A1 (Homo sapiens) (UniProt P00352); experiment: qHTS for Inhibitors of the Aldehyde Dehydrogenase Family (ALDH1A1) Confirmatory screens (AID 2061316); further: potency means the concentration at half of the fitted maximal effect; nearly all actives have a fitted effect of over 65% in size
# [14] = molecular target: Retinal dehydrogenase 2 (Homo sapiens) (UniProt O94788); experiment: qHTS for Inhibitors of the Aldehyde Dehydrogenase Family (ALDH1A2) Confirmation screens (AID 2061314); further: potency means the concentration at half of the fitted maximal effect; nearly all actives have a fitted effect of over 65% in size
compound,measurement,setting,value
COc1ccc(Cn2ccc3ccc(C(=O)NO)cc32)cc1,activation,[1],20.3% and -6.7%
same,Potency,[2],inactive
same,Potency,[3],20.9 µM (active)
same,Potency,[4],18.6 µM (active)
COc1cc2c(cc1OCCCN1CCCC1)N=C(N)C21CCC1,activation,[1],5.59%
same,Potency,[2],inactive
same,viability,[5],106%
same,Potency,[6],inactive
same,Potency,[7],inactive
same,Potency,[8],inactive
same,Potency,[9],inactive
same,Potency,[4],inactive
NC(=O)c1noc([C@H](CCCC2CCCCC2)CC(=O)NO)n1,activation,[1],-7.14%
same,Potency,[2],inactive
same,Potency,[6],14.8 µM (active)
same,Potency,[3],18.6 µM (active)
same,Potency,[7],2.95 µM (active)
same,Potency,[8],5.25 µM (active)
same,Potency,[9],3.72 µM (active)
O=C(Nc1cccc(C(=O)Nc2ccc(S(=O)(=O)O)c3cc(S(=O)(=O)O)cc(S(=O)(=O)O)c23)c1)Nc1cccc(C(=O)Nc2ccc(S(=O)(=O)O)c3cc(S(=O)(=O)O)cc(S(=O)(=O)O)c23)c1,activation,[1],-8.79%
same,Potency,[10],inactive
COc1cc(N2CCC(N)CC2)ccc1Nc1ncc(Cl)c(-c2c[nH]c3ccccc23)n1,Potency,[1],26.9 µM (active)
same,Potency,[2],inactive
same,Potency,[5],18.6 µM (active)
same,Potency,[3],0.0661 µM (active)
same,Potency,[7],1.32 µM (active)
same,Potency,[8],1.48 µM (active)
same,Potency,[9],8.33 µM (active)
same,Potency,[4],10.5 µM (active)
COc1cc(N2CCN(C(C)=O)CC2)ccc1Nc1ncc(Cl)c(Nc2ccc(N3CCN(C(C)=O)CC3)cc2OC)n1,activation,[1],-5.36%
same,Potency,[2],inactive
same,Potency,[3],0.934 µM (active)
same,Potency,[7],6.61 µM (active)
same,Potency,[8],4.17 µM (active)
OCc1ccc(-c2ccc(-c3ccc(CO)s3)o2)s1,activation,[1],23.8% and 25%
same,Potency,[2],inactive
same,Potency,[6],18.6 µM (active)
same,Potency,[3],13.2 µM (active)
same,Potency,[9],26.3 µM (active)
same,Potency,[4],26.3 µM (active)
C=CC(=O)N1CC(N2CCN(C(=O)CNc3cc(C4CC4)c(Cl)cc3O)CC2)C1,activation,[1],10%
same,Potency,[11],4 µM (active)
same,Potency,[10],10 µM (active)
same,Potency,[12],2.51 µM (active)
same,Potency,[13],22.5 µM (active)
Cn1nc(-c2ccc(C(F)(F)F)cc2)nc2c(=O)n(C)c(=O)nc1-2,Potency,[1],4.78 µM (active)
same,Potency,[10],2.51 µM (active)
Cc1cc2c(N3CCCC3)nc(N3CCCC3)nc2n1C,activation,[1],-16.7%
same,Potency,[11],14.2 µM (active)
same,Potency,[12],inactive
same,Potency,[13],11.3 µM (active)
Cc1c(CN2CCN(S(C)(=O)=O)CC2)sc2c(N3CCOCC3)nc(-c3cnc(N)nc3)nc12,activation,[1],-10.7%
same,Potency,[2],inactive
same,Potency,[6],0.59 µM (active)
same,Potency,[3],1.32 µM (active)
same,Potency,[7],1.66 µM (active)
same,Potency,[8],0.186 µM (active)
same,Potency,[9],0.59 µM (active)
O=c1c(-c2ccc(O)cc2)coc2cc(O[C@@H]3O[C@H](CO)[C@H](O)[C@H](O)[C@H]3O)ccc12,activation,[1],8.65%
same,Potency,[10],inactive
C=C1CCC2C(C)(COC(C)=O)CCCC2(C)C1CCC(C)CC(=O)O (stereo not drawn),activation,[1],-12.2%
same,Potency,[11],inactive
same,Potency,[12],inactive
CNC(=O)c1ccccc1Nc1nc(Nc2ccc(N3CCOCC3)cc2OC)ncc1Cl,Potency,[1],3.06 µM (active) and 21.3 µM (active)
same,Potency,[2],inactive
same,Potency,[5],16.6 µM (active)
same,Potency,[3],0.263 µM (active)
same,Potency,[7],1.32 µM (active)
same,Potency,[8],2.35 µM (active)
CC(C(=O)O)c1ccc2c(c1)[nH]c1ccc(Cl)cc12 (stereo not drawn),activation,[1],8.47% and -3.82%
same,Potency,[11],15.9 µM (active)
same,Potency,[10],inactive
same,Potency,[14],6.34 µM (active)
same,Potency,[12],inactive
O=C1OCc2cc3cccc(O[C@@H]4O[C@H](CO)[C@@H](O)[C@H](O)[C@H]4O)c3c(O)c21,activation,[1],-11.5%
same,Potency,[11],13.9 µM (active)
CN(C)Cc1c(C(=O)NCCOc2ccc(C(=O)NO)cc2)oc2ccccc12,Potency,[1],21.7 µM (active)
same,Potency,[2],inactive
same,Potency,[5],0.662 µM (active)
same,Potency,[6],0.59 µM (active)
same,Potency,[3],0.263 µM (active)
same,Potency,[7],0.934 µM (active)
same,Potency,[8],0.662 µM (active)
same,Potency,[9],0.742 µM (active)
same,Potency,[4],0.934 µM (active)
CCCCc1nc2cc(/C=C/C(=O)NO)ccc2n1CCN(CC)CC,Potency,[1],27.3 µM (active)
same,Potency,[2],inactive
same,Potency,[5],0.662 µM (active)
same,Potency,[6],0.833 µM (active)
same,Potency,[3],0.332 µM (active)
same,Potency,[7],0.833 µM (active)
same,Potency,[8],0.833 µM (active)
same,Potency,[9],0.833 µM (active)
same,Potency,[4],1.18 µM (active)
CC1=C(C(=O)OC2CCCCC2)C(c2ccc([N+](=O)[O-])cc2)C2=C(CC(C)(C)CC2=O)N1 (stereo not drawn),activation,[1],7.16%
same,Potency,[11],2.25 µM (active)
same,Potency,[10],5.62 µM (active)
same,Potency,[12],7.08 µM (active)
same,Potency,[13],10.1 µM (active)
CN1CCc2c(n(Cc3ccc(C(=O)NO)cc3)c3ccccc23)C1,activation,[1],23.6%
same,Potency,[2],inactive
same,Potency,[3],20.9 µM (active)
same,Potency,[8],inactive

# From PubChem BioAssay (NCATS)
